Source: PubChem
D2 PAM-1 – positively modulates the human D2 dopamine receptor allosterically | P14416 | HEK293 T-REx D2, calcium flux, EC20 dopamine potentiation | potentiation, % at 10 µM | actives 0.34% (n = 340,000);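 active = potentiation over 3 SD above the plate norm, cut at about 30% in these data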; note: 0% is about no effect
Target sequence (P14416 whole entry, looked up): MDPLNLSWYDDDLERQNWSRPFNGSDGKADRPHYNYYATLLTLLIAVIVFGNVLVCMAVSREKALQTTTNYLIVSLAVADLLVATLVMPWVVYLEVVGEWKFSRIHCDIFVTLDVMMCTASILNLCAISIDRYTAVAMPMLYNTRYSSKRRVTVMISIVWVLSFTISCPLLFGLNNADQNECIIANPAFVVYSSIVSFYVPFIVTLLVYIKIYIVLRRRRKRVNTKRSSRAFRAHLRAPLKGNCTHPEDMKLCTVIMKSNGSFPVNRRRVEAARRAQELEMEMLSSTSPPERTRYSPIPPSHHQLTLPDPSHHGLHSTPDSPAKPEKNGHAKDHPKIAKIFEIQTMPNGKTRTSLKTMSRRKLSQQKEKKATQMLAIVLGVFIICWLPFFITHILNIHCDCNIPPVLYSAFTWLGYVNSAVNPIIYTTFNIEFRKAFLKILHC
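Potentiation of an EC20 dopamine calcium response is measured in a force-coupled, tetracycline-inducible Hek293 Trex D2 line. Compound-only kinetic reads over 180 s flag agonists before dopamine addition.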
D2 antag – D2 dopamine receptor (human) antagonism. HEK293 TREx D2 cells, calcium flux, dopamine EC80. P14416. actives 2% (n = 340,000). inhibition, % at 10 µM. AID 485344; in the data active = inhibition above about 30%; inactive = below that, where a call was filed; note: 0% is about no effect
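Inhibition of EC80 dopamine-driven calcium flux, recorded kinetically, defines activity here; cells are a tetracycline-induced HEK293 T-REx line expressing force-coupled D2.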
D2 ag-1 – agonists of human D2 dopamine receptor; P14416; HEK293 T-REx D2 cells, calcium flux agonist mode; activation, % at 2 µM; actives 0.53% (n = 340,000); AID 485358;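 active = activation over 3 SD above normal in the single-dose calcium agonist read, cut at about 30% in these data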; note: 0% is about no effect
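Agonism is scored from calcium flux in a force-coupled, inducible HEK293 cell line expressing D2, read kinetically for 180 s after compound addition against dopamine controls.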
D2 PAM-2 – human D2 receptor positive allosteric modulation; P14416; actives 0.23% (n = 360,000); DiscoveRx D2 beta-arrestin cells, luminescence, 90 min; 100% = 57 uM dopamine signal; potentiation, % (concentration not given with the values); in the data active = potentiation above about 50%
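D2 cells co-treated with compound plus 50 nM dopamine (EC20) for 90 min at 37 deg C to detect potentiation. Beta-arrestin recruitment was read as enzyme-fragment luminescence after 1 h at ambient temperature. Full response was set by 57 uM dopamine.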
D2 ag-2 – agonists of human D2 dopamine receptor (beta-arrestin); activation, % (test concentration not listed); AID 624465; DiscoveRx PathHunter D2 beta-arrestin, luminescence, 90 min; 100% = 57 uM dopamine signal; P14416; actives 0.084% (n = 360,000); in the data active = activation above about 40%
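Agonist mode: compounds alone added to overnight-plated D2 PathHunter cells for 90 min at 37 C, with 57 uM final dopamine (EC100) defining full response. Beta-arrestin recruitment detected by chemiluminescent reagent, read after 1 h at ambient temperature.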
The depositor's hits bear a star. This is a sample that favours compounds with a hit; in the whole collection about 2.4% have one here.

How did Cc1ccc(C(C)C)c(OCc2n[nH]c(=S)o2)c1 do in these assays?
D2 PAM-1: 14; D2 antag: -6; D2 ag-1: 0; D2 PAM-2: -7; D2 ag-2: 2

How did CCOc1cccc(CN2CCCC(N3CCN(c4cccc(Cl)c4)CC3)C2)c1O (configuration not stated) do in these assays?
D2 PAM-1: -9; D2 antag: 37*; D2 ag-1: 8; D2 PAM-2: -21; D2 ag-2: -2

Results for COc1ccc(CC(=O)Nc2ccccc2C(=O)N2CCOCC2)cc1 ?
D2 PAM-1: -7; D2 antag: 44*; D2 ag-1: 0; D2 PAM-2: -7; D2 ag-2: 0

Results for O=C(CSc1n[nH]c(=O)[nH]c1=O)c1ccc(Cl)cc1Cl ?
D2 PAM-1: 16; D2 antag: 5; D2 ag-1: 0; D2 PAM-2: -2; D2 ag-2: -1

How did CCn1c(=O)c2ccccc2n(CC(=O)NC2CCCCC2)c1=O do in these assays?
D2 PAM-1: -1; D2 antag: 42*; D2 ag-1: 1; D2 PAM-2: 0; D2 ag-2: 0

Results for CC(C)(C)N(NC(=O)c1ccccc1)C(=O)c1ccc(C(=O)N(NC(=O)c2ccccc2)C(C)(C)C)cc1 ?
D2 PAM-1: -5; D2 antag: 33*; D2 ag-1: 1; D2 PAM-2: -26; D2 ag-2: 3

Results for CC(COc1ccccc1)N1CCC(CO)(CCc2ccccc2)CC1 (configuration not stated) ?
D2 PAM-1: -17; D2 antag: 52*; D2 ag-1: 17; D2 PAM-2: -15; D2 ag-2: -1

What do the screens show for `CCc1nnc(NC(=O)c2ccc(-c3ccc(Cl)cc3)o2)s1`?
D2 PAM-1: 2; D2 antag: -4; D2 ag-1: 0; D2 PAM-2: -23; D2 ag-2: 0

Results for O=C(CC1Nc2ccccc2NC1=O)NC1CCCCC1 (configuration not stated) ?
D2 PAM-1: -2; D2 antag: 1; D2 ag-1: 0; D2 PAM-2: -4; D2 ag-2: -1

What do the screens show for `O=C(CC1N=C2c3ccccc3N=C(SCc3ccccc3F)N2C1=O)NCCc1ccccc1` (configuration not stated)?
D2 PAM-1: 9; D2 ag-1: 0

How did CCC1CN(C(=O)Nc2ccccc2C(F)(F)F)c2ccccc2O1 (configuration not stated) do in these assays?
D2 PAM-1: 6; D2 ag-1: 0

What do the screens show for `Oc1ccc(-c2ccccc2)cc1CN1CCCCCC1`?
D2 PAM-1: -21; D2 antag: 69*; D2 ag-1: -1; D2 PAM-2: -24; D2 ag-2: -2

What do the screens show for `COc1ccc(N(C(=O)c2cccc(C)c2)S(=O)(=O)c2ccc(C)cc2)cc1`?
D2 PAM-1: -8; D2 ag-1: 0

How did COc1cccc(/C=C/C(=O)OCC(=O)Nc2cc(C(F)(F)F)ccc2Cl)c1 do in these assays?
D2 PAM-1: -7; D2 antag: 34*; D2 ag-1: 2; D2 PAM-2: -3; D2 ag-2: -1

Results for CCc1cccc(NC(=O)CSc2nncn3c2cc2sccc23)c1 ?
D2 PAM-1: -5; D2 ag-1: -1

What do the screens show for `Cc1ccc(-n2c(=O)c3ccccc3n(CC(=O)Nc3cccc(C(F)(F)F)c3)c2=O)cc1`?
D2 PAM-1: 3; D2 ag-1: 2

Results for Cc1ccc(SCCNS(C)(=O)=O)cc1 ?
D2 PAM-1: 36*; D2 antag: -12; D2 ag-1: 0; D2 PAM-2: -16; D2 ag-2: -1

Results for CC(=O)N(Cc1c(C#N)c2ccccc2n1C)c1ccccc1 ?
D2 PAM-1: 0; D2 antag: -13; D2 ag-1: 1; D2 PAM-2: 0; D2 ag-2: -4

How did Cc1cccc(C)c1NC(=O)CNC(=O)CN1C(=O)NC2(CCc3ccccc32)C1=O (configuration not stated) do in these assays?
D2 PAM-1: 4; D2 antag: 33*; D2 ag-1: 1; D2 PAM-2: -2; D2 ag-2: 12
